Laboratory results as given in PubChem BioAssay AID504339 (National Center for Advancing Translational Sciences (NCATS), 2011).
In all, about 390,000 compounds went through this assay and about 17,000 (4.4%) were called active. Roughly 8% stayed inconclusive and do not appear here. What follows is part of a selection rich in actives, with near analogues and random picks from the rest. Values without a mark were called inactive. Calls come from the whole dose curve; as a rule, active = well fitted inhibition curve with a large enough effect; inconclusive = small, poorly fitted or top-dose-only effect; inactive = no such curve, though single readings can be large or run the other way.

Target: Lysine-specific demethylase 4A (Homo sapiens) (UniProt O75164)
Assay: qHTS Assay for Inhibitors of JMJD2A-Tudor Domain; note: nearly all actives have a fitted effect of over 50% in size
Conditions: AlphaScreen JMJD2A-Tudor / H3K4me3 peptide binding; series mostly up to 114 µM; activity change, negative = inhibition: at the top concentration
% is set by controls: 0 for no effect and ±100 for the full control effect; potency is the fitted concentration of half-maximal effect.

Sequence of Lysine-specific demethylase 4A (Homo sapiens) (O75164 whole entry, looked up, the tested form may be a part): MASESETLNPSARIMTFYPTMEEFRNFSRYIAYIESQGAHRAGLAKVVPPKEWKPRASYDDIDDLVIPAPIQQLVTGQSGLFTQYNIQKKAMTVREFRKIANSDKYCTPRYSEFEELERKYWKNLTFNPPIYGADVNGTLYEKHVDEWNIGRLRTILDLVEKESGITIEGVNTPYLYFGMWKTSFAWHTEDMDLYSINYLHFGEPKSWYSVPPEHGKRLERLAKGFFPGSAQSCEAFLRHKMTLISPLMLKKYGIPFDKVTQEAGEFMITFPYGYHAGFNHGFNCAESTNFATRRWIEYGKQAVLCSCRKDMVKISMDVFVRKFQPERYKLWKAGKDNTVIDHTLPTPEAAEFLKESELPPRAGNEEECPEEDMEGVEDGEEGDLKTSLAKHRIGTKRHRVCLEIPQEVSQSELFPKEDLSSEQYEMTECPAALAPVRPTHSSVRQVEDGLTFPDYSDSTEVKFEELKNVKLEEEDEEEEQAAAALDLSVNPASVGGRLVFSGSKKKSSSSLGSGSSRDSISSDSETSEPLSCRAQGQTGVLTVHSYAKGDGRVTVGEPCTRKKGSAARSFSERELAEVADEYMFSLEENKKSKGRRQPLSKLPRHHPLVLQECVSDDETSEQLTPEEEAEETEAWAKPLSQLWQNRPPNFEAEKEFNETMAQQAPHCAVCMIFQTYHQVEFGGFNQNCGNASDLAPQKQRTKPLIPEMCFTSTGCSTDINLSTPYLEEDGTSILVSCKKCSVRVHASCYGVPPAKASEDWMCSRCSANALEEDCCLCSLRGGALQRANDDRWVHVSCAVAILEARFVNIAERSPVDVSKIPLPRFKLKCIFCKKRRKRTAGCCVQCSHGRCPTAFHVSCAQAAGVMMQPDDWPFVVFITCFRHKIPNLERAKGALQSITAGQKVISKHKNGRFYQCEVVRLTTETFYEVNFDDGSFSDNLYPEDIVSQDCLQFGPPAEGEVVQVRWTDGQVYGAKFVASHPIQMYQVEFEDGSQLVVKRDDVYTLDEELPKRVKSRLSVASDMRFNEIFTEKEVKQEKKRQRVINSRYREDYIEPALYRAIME

Structure (SMILES) | activity change, negative = inhibition | Potency
Cc1ccccc1Nc1nc(N)nc(CSc2ccccc2)n1 | -23.1% | –
COc1ccc(-c2noc(CSc3nnc(-c4ccccc4)n3-c3ccc(F)cc3)n2)c(OC)c1 | -32.3% | –
COc1cc(C2CC(=O)Oc3cc(OC)c(OC)c(OC)c32)cc(OC)c1OC (configuration not stated) | -11.6% | –
Cc1ccc(OCC(=O)OCc2cc(=O)n3nc(C4CC4)sc3n2)cc1C | -12.3% | –
COc1cccc(-n2c(=S)sc3c(=O)n(-c4ccccc4C)c(SCC(=O)O)nc32)c1 | -2.8% | –
COc1ccc(CCNC(=O)CCCn2c(=O)c3ccccc3n(Cc3ccc(F)cc3Cl)c2=O)cc1OC | 1.02% | –
CCc1nccn1S(=O)(=O)c1cc(Br)ccc1Br | -1.49% | –
CCN(CC)S(=O)(=O)c1ccc2c(c1)nc(CN(C)C(=O)Nc1ccc(Cl)cc1)n2C | -0.993% | –
O=S(=O)(c1ccccc1)c1nc(-c2ccccc2)oc1NCCCN1CCOCC1 | -22.2% | –
CN(Cc1ccccc1)C(=O)c1cc2c(=O)n(C)c3ccccc3c2s1 | -1.67% | –
COC(=O)c1ccc(Cn2c(SCC(=O)N(C)c3ccccc3)nc3ccccc32)cc1 | -25.2% | –
O=C(OCCN1CCOCC1)C1(c2ccccc2)CCCCC1 | -1.44% | –
Cc1nc2ccccn2c(=O)c1NC(=O)c1c(F)cccc1F | -10.1% | –
CCC(=O)Nc1nc(C)c(C(=O)Nc2cccc(Cl)c2)s1 | -14.8% | –
CCN1CCC2(CC1)N=C(c1ccc(F)cc1)C(=S)N2C(=O)c1ccc(C)cc1 | – | 31.6 µM (active)
O=C(CN1CCC(O)(c2ccccc2)CC1)Nc1ccc2c(c1)OCCO2 | -14.5% | –
COc1ccc(OC)c(Nc2nc3ccccc3n3cnnc23)c1 | -5.88% [at 11.4 µM] | –
NS(=O)(=O)c1ccc2nc(NC(=O)COc3ccccc3)sc2c1 | -23.4% | –
Cc1cc(C)cc(Nc2ncnc3onc(-c4ccc(F)cc4)c23)c1 | 19.4% | –
CCn1c(-c2ccncc2)n[nH]c1=S | – | 10 µM (active)
CCNS(=O)(=O)c1cc(-c2nnc(Nc3cccc(C(F)(F)F)c3)c3ccccc23)ccc1C | -15.9% | –
O=S(=O)(NCCc1ccccc1)c1ccccc1 | -11.6% | –
COc1cc(F)c(S(=O)(=O)N2CCCN(S(=O)(=O)c3ccc(N)cc3)CC2)c(F)c1 | -14.3% | –

Structure (SMILES) | activity change, negative = inhibition | Potency
O=S(=O)(NCC(c1ccco1)N1CCOCC1)c1cc(F)ccc1F (configuration not stated) | -8.77% | –
CC(C)CCN(C(=O)Nc1ccc(Cl)c(Cl)c1)C(C)c1cccs1 (configuration not stated) | -10.7% | –
CC(=O)Nc1cccc(/C(C)=N/NC(=O)c2c(-c3ccccc3Cl)noc2C)c1 | -4.53% | –
Cc1[nH]c2ccc(S(N)(=O)=O)cc2c1C | -20.5% | –
O=C(Nc1ccccc1)C1CC(=O)n2c(nc3ccccc32)N1 (configuration not stated) | – | 8.91 µM (active)
Cc1ccc(C)c(Cn2c(CCCNC(=O)C3CCCCC3)nc3ccccc32)c1 | -1.01% | –
CC1CCCN(Cc2c(O)ccc3c(=O)c(Oc4ccc(C(C)(C)C)cc4)c(C(F)(F)F)oc23)C1 (configuration not stated) | -1.38% | –
CCOCCCNC(=O)c1c(NC(=O)Cc2coc3c(C)c(C)ccc23)sc2c1CCC2 | -26.7% | –
CC1CCCN(CCOCCOc2ccccc2-c2ccccc2)C1 (configuration not stated) | – | 20 µM (active)
Cc1c(C)n2c(SCC(=O)NC3CCCC3)nnc2[nH]c1=O | – | 14.1 µM (active)
CCCN(CCC)C(=O)C1CCCN(c2ncnc3c2nc2n3CCCCC2)C1 (configuration not stated) | -0.641% | –
S=c1[nH]nc(NCCc2ccccc2)s1 | – | 2.51 µM (active)
Cc1ccc(C(=O)Nc2ccc3[nH]c(=O)c(=O)[nH]c3c2)cc1 | -2.05% | –
C=CCO/N=C/C1=C(O)C(C(=O)OC)C(C)(C)CC1=O (configuration not stated) | – | 79.4 µM (active)
CCOC(=O)c1ccc(NC(=O)c2csc3c2CCCCC3)cc1 | 6.91% | –
COc1ccc(-c2nn(-c3ccccc3)cc2CN2CCCO2)c(F)c1 | -26% | –
Cc1c(-c2nc(-c3ccc4c(c3)OCO4)no2)nnn1-c1ccc(Br)cc1F | -11.4% | –
CCOC(=O)C1CCN(c2ccc(C(=O)O)cc2[N+](=O)[O-])CC1 | -9.25% | –
Cc1ccc(Cl)cc1NC(=O)CCC(=O)N1CC(C)Sc2ccccc21 (configuration not stated) | 0% | –
Cc1ccc(NC(=O)c2oc3ccc(S(=O)(=O)N4CCCCC4)cc3c2C)cc1Cl | -13.8% | –
CN(C)C(=O)CSc1n[nH]c(-c2ccco2)n1 | -8.42% | –
COc1ccc(-c2cn3nc(N4CCCC(C(=O)NCCCOC(C)C)C4)sc3n2)cc1 (configuration not stated) | -17.2% | –
CC(C)(C)c1ccc(OCC(=O)N2CCC(c3nc4ccccc4s3)CC2)cc1 | -13.2% | –

Structure (SMILES) | activity change, negative = inhibition | Potency
O=C(CCCn1c(=O)c2cccn2c2cccnc21)NCc1ccc(F)cc1 | -6.59% | –
Cc1csc(Nc2ccc(Cl)cc2)[n+]1-c1ccc(Cl)cc1 | – | 14.1 µM (active)
Cc1cc(NC(=O)CCN2CCN(Cc3ccccc3)CC2)ccc1Br | -31.5% | –
CCOc1ccc(-c2n[nH]c(=S)n2/N=C/c2cc3c(cc2[N+](=O)[O-])OCO3)cc1 | – | 17.8 µM (active)
COc1ccc(C2Nc3ccccc3C(=O)N2c2ccc(F)cc2)cc1Cn1nnc2ccccc21 (configuration not stated) | 5.24% | –
O=C(Nc1ccc2nc(SCC(=O)N3CCCc4ccccc43)sc2c1)c1ccc(Cl)cc1 | -9.27% | –
CN(CC(=O)Nc1ccc(N2CCOCC2)cc1)CC(=O)Nc1ccccc1[N+](=O)[O-] | -5.3% | –
Cc1ccc(C)c(NC(=S)NNC(=S)Nc2ccc(C(C)C)cc2)c1 | – | 56.2 µM (active)
O=C(CN1CCCCCC1)NCCN1C(=O)S/C(=C\c2ccccc2Cl)C1=O | -27.5% | –
Cn1c(=O)c(=O)n(C)c2cc(NC(=O)c3ccccc3Br)ccc21 | -0.685% | –
Oc1c(CN2CCCC2)cc(COCc2ccccc2)c2cccnc12 | – | 25.1 µM (active)
CCOCCCNCc1ccc(OCc2ccc(F)cc2)c(OC)c1 | 3.44% | –
COc1ccc(C(=O)N(Cc2ccccc2)Cc2ccc(OC)c(COc3ccc(NC(C)=O)cc3)c2)c(O)c1 | -29.9% | –
Cc1cc(C)cc(-n2ccnc2SCC(=O)Nc2nc3ccccc3s2)c1 | -9.68% | –
O=C1CSC(=S)N1c1ccc(O)cc1 | -1.99% | –
COc1ccc(OCc2ccc(-c3nc(C#N)c(N4CCN(c5ccccc5)CC4)o3)o2)cc1 | -25.8% | –
Cc1ccc2nc3c(cc(C(=O)NC4CCCCC4)c(=N)n3C(C)C)c(=O)n2c1 | -7.61% | –
COc1ccc(CCNC(=O)COC(=O)C2CC2C)cc1 (configuration not stated) | 7.09% | –
Cc1[nH]c(N)nc(=S)c1CCCNc1ccccc1 | – | 50.1 µM (active)
Cc1ccnc2nc(C(=O)Nc3nnc(-c4ccccc4)o3)nn12 | -18% [at 57.1 µM] | –
Cc1ccc(C)c(CNC(=O)c2cc3ccccn3n2)c1 | -3.25% | –
